A selection: hits, their analogues and other compounds. The true share with any hit is near 3.5%.
FBW7 act = human FBW7 E3 ligase activation, primary screen | Q969H0 | normalized activity (activation), % at 26.1 µM | AlphaScreen FBW7–phospho-cyclin E peptide binding, activator screen | AID 1259310 | 0.13% of 650,000 active; in the data active = normalized activity above about 1.9%;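 also: purified mutant Fbw7 with reduced substrate affinity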
MITF primary = human MITF inhibition, primary screen; AlphaScreen MITF homodimerization, bead proximity signal; inhibition, % at 2.6 µM; O75030; 0.91% of 650,000 active; AID 1259374; in the data active = inhibition above about 50%;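 also: 0% = vehicle wells with protein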
TEAD-YAP block = TEAD-YAP interaction inhibition | HEK-TIYL cells, TEAD-Gal4/YAP UAS-luciferase luminescence | inhibition, % at 9.12 µM | 1.4% of 640,000 active | AID 1259422; in the data active = inhibition above about 32%;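 also: 0% = median of test compound wells and 100% = reference inhibitor wells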
GPR151 activ = activates the human receptor GPR151. PathHunter beta-arrestin GPR151 cells, luminescence. activation, % at 11.2 µM. 1% of 650,000 active; in the data active = activation above about 4.9%;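 also: 0% = median of compound wells and 100% = cells with positive control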
Target sequence (Q8TDV0 whole entry, looked up): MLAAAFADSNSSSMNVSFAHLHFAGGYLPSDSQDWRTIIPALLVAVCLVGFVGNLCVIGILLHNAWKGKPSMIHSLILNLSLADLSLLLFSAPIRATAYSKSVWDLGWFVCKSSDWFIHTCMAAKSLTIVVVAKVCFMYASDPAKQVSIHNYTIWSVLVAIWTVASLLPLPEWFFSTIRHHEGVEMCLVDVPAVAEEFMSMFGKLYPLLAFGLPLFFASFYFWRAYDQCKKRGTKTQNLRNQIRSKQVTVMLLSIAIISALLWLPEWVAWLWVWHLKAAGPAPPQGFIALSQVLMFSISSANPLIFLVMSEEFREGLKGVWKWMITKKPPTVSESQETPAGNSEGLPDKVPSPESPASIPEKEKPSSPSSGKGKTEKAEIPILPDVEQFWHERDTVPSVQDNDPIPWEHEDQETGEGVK
* marks the source's active call; other numbers are inactive results.

What do the screens show for `Oc1ccc(-c2cn3c(n2)SCC3)cc1O`?
FBW7 act: 0; MITF primary: 65*; TEAD-YAP block: -17; GPR151 activ: -1

How did COC(=O)c1ccc(NC(=O)c2cc(OC(C)=O)cc(OC(C)=O)c2)cc1 do in these assays?
FBW7 act: 0; MITF primary: 2; TEAD-YAP block: 45*; GPR151 activ: 1

What do the screens show for `CCc1ccc(-c2cc(-c3ccccc3)c(C#N)c(=O)[nH]2)cc1`?
FBW7 act: 0; MITF primary: -14; TEAD-YAP block: 10; GPR151 activ: 0

How did COc1ccc2c(c1)CC(c1nc3cc(-c4cn[nH]c4C)ccc3c(=O)[nH]1)CO2 (stereo unspecified) do in these assays?
FBW7 act: 0; MITF primary: 10; TEAD-YAP block: 40*; GPR151 activ: 1

How did CC(C(=O)OCC(=O)c1ccc(Br)cc1)N1C(=O)C2C3CCC(C3)C2C1=O (stereo unspecified) do in these assays?
FBW7 act: 0; MITF primary: 4; TEAD-YAP block: -16; GPR151 activ: -2

How did O=C(Nc1nnc(S(=O)(=O)N2CCc3ccccc32)s1)c1ccco1 do in these assays?
FBW7 act: 0; MITF primary: 1; TEAD-YAP block: 2; GPR151 activ: 2

What do the screens show for `C=CCNC(=O)/C(C#N)=C/c1c(Oc2ccccc2C)nc2c(C)cccn2c1=O`?
FBW7 act: 0; MITF primary: 9; TEAD-YAP block: 41*; GPR151 activ: 1

How did Cc1[nH]ncc1-c1ccc2nc(C3COc4ccccc4C3)[nH]c(=O)c2c1 (stereo unspecified) do in these assays?
FBW7 act: 1; MITF primary: 17; TEAD-YAP block: 50*; GPR151 activ: -2

How did CCOC(=O)C1CCCN(c2cc(Nc3ccc4c(c3)OCCO4)c3c4c(onc24)-c2ccccc2C3=O)C1 (stereo unspecified) do in these assays?
FBW7 act: 0; MITF primary: 4; TEAD-YAP block: 38*; GPR151 activ: 0

What do the screens show for `CCOCCCNCC(O)COc1c(Cl)cccc1Cl` (stereo unspecified)?
FBW7 act: 0; MITF primary: 30; TEAD-YAP block: 52*; GPR151 activ: -1

Results for COc1ccc(/C=C\c2nc(O)c([N+](=O)[O-])c(=O)[nH]2)cc1O ?
FBW7 act: 0; MITF primary: -9; TEAD-YAP block: 1; GPR151 activ: -1

What do the screens show for `CCN(CC)S(=O)(=O)c1cccc(C(=O)N=C2N=C3C=CC=CN3Cc3ccccc32)c1`?
FBW7 act: 0; MITF primary: 20; TEAD-YAP block: -41; GPR151 activ: -6

What do the screens show for `COc1cc(/C=N/NC(=O)c2cc(OC)c(OC)c(OC)c2)cc(OC)c1O`?
FBW7 act: 0; MITF primary: 10; TEAD-YAP block: 56*; GPR151 activ: 0

What do the screens show for `CC(=O)c1c(C)[nH]c(C(=O)OCC(=O)Nc2cccc(Cl)c2)c1C`?
FBW7 act: 0; MITF primary: 7; TEAD-YAP block: 44*; GPR151 activ: -1

Results for CC(C)(C)C(=O)Nc1nnc(C2CCCC2)s1 ?
FBW7 act: 0; MITF primary: 8; TEAD-YAP block: -3; GPR151 activ: 0

Results for Cc1cccc(NC(c2cccc(O)c2)c2ccc3ccc(C)nc3c2O)n1 (stereo unspecified) ?
FBW7 act: 0; MITF primary: 17; TEAD-YAP block: 11; GPR151 activ: 0

How did CC(=O)Oc1ccc(C(=O)Nc2cccc(F)c2)cc1 do in these assays?
FBW7 act: 0; MITF primary: -7; TEAD-YAP block: -41; GPR151 activ: -4

How did CN(C)c1ccc(NC2=C([N+](=O)[O-])C(=O)c3ccccc32)cc1 do in these assays?
FBW7 act: -1; MITF primary: 86*; TEAD-YAP block: 2; GPR151 activ: -2

How did CC1CCC(C(=O)NC(Cc2c[nH]c3ccccc23)C(=O)Nc2cccnc2)CC1 (stereo unspecified) do in these assays?
FBW7 act: 0; MITF primary: 9; TEAD-YAP block: 58*; GPR151 activ: 0

What do the screens show for `CCNC(=O)N1CCCC(c2nnc(-c3ccccc3F)s2)C1` (stereo unspecified)?
FBW7 act: 0; MITF primary: -5; TEAD-YAP block: 38*; GPR151 activ: -5

What do the screens show for `COC(=O)COc1ccc(S(=O)(=O)N2CCCCC2)cc1`?
FBW7 act: 0; MITF primary: 1; TEAD-YAP block: 9; GPR151 activ: -1

Results for CC(Oc1ccc(Cl)cc1Cl)C(=O)Nc1nnn(C)n1 (stereo unspecified) ?
FBW7 act: 0; MITF primary: 16; TEAD-YAP block: -2; GPR151 activ: 0

Results for Cc1nc(C)n(-c2ccc(Nc3nccc(-c4cncc(N5CCOCC5)c4)n3)cc2)n1 ?
FBW7 act: 0; MITF primary: 16; TEAD-YAP block: 31; GPR151 activ: 2

How did CC(/C=N\NC(=O)c1ccccn1)=C\c1ccccc1 do in these assays?
FBW7 act: 0; MITF primary: 10; TEAD-YAP block: 34*; GPR151 activ: -4

Results for CC(C)CC(c1nnnn1C1CCCCC1)N1CCN(C(=O)c2ccco2)CC1 (stereo unspecified) ?
FBW7 act: 0; MITF primary: -3; TEAD-YAP block: 1; GPR151 activ: -1

What do the screens show for `COc1ccc(Nc2nc(C)cc(NCc3cccc(C(F)(F)F)c3)n2)cc1`?
FBW7 act: 0; MITF primary: 6; TEAD-YAP block: 38*; GPR151 activ: 0

Results for Cc1ccc(Cl)cc1NC(=O)Cn1cc(C=O)c2ccccc21 ?
FBW7 act: 0; MITF primary: 6; TEAD-YAP block: -2; GPR151 activ: 0

What do the screens show for `CS(=O)(=O)Nc1ccc(-c2nnc(SCC(=O)Nc3ccccc3Cl)o2)cc1`?
FBW7 act: 0; MITF primary: -5; TEAD-YAP block: -27; GPR151 activ: 1

How did Cc1nc(-c2ccc(NC(=O)c3cc4cc(Br)cc(Br)c4oc3=O)cc2)cs1 do in these assays?
FBW7 act: 1; MITF primary: 0; TEAD-YAP block: 4; GPR151 activ: 0

What do the screens show for `Cc1sc2nc(C3CCCN(C(=O)C(C)(C)C)C3)[nH]c(=O)c2c1C` (stereo unspecified)?
FBW7 act: 0; MITF primary: 0; TEAD-YAP block: 92*; GPR151 activ: 0

Results for Cc1ccc(NC(=S)c2ccccn2)cc1 ?
FBW7 act: 0; MITF primary: 15; TEAD-YAP block: 51*; GPR151 activ: -9

How did O=C1NC(=S)NC(=O)C1=Cc1ccc(-c2cc(Cl)ccc2[N+](=O)[O-])o1 do in these assays?
FBW7 act: -1; MITF primary: 17; TEAD-YAP block: 5; GPR151 activ: 0

How did Cc1ccc(C2CC(c3ccc(Br)cc3)=NN2c2nc(-c3ccccc3)c3cc(Cl)ccc3n2)cc1 (stereo unspecified) do in these assays?
FBW7 act: 0; MITF primary: -5; TEAD-YAP block: 3; GPR151 activ: 1

What do the screens show for `COc1ccc(OC)c(Nc2cc(C)nc3nc(C)nn23)c1`?
FBW7 act: 0; MITF primary: 2; TEAD-YAP block: 34*; GPR151 activ: 0

What do the screens show for `CCC[n+]1cccc2ccc3cccnc3c21`?
FBW7 act: 0; MITF primary: 11; TEAD-YAP block: 54*; GPR151 activ: -1
